9 compounds from the supplement of paper PMC8866396 can be followed below.

The subject of one assay is IL-6-GFP PC-9GR. Briefly: cell viability (CCK-8 OD) relative to DMSO control (fraction of control); higher = more viable cells. The conditions noted are these: compound concentration: 10 uM; treatment time: 48 h. The essentials:
(§1)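 Each well's viability is its CCK-8 optical density divided by that of the vehicle control well. The cells, PC-9 and PC-9GR lung cancer lines overexpressing IL-6-GFP from a lentiviral construct, were seeded at 3000 cells/well in 96-well plates and exposed for 48 h to each compound of a purchased 510-compound library at a final 10 μM, in two independent replicates.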

A further assay deals with IL-6-GFP PC-9. Described as above. The conditions noted are these: compound concentration: 10 uM; treatment time: 48 h. The essentials:
as §1

The structures appear in SMILES notation. ± gives the standard deviation of the averaged measurements.

For the compound `Nc1nc(N)c2nc(-c3ccccc3)c(N)nc2n1` [Triamterene], the cell viability in the assay with IL-6-GFP PC-9GR turned out to be 0.591 ± 0.14; in the assay with IL-6-GFP PC-9, 0.842 ± 0.038.
Turning to `CC(C)=CCCC(C)(OC1OC(CO)C(O)C(O)C1O)C1CCC2(C)C1C(O)CC1C3(C)CCC(O)C(C)(C)C3C(OC3OC(CO)C(O)C(O)C3O)CC12C` (stereo not drawn) [Ginsenoside Rg1], the cell viability is 1.16 ± 0.26 in the assay on IL-6-GFP PC-9GR and 1.15 ± 0.17 in the assay on IL-6-GFP PC-9.
The corresponding values for `NC(=O)Cc1cccc(C(=O)c2ccccc2)c1N` [Nepafenac] are 1.07 ± 0.029 and 0.958 ± 0.1.
The like results for `Nc1ccccc1NC(=O)c1ccc(CNC(=O)OCc2cccnc2)cc1` [Entinostat (MS-275)] were, in that order, 0.59 ± 0.036 and 0.465 ± 0.028.
The corresponding values for `Cc1ccc(NC(=O)c2ccc(CN3CCN(C)CC3)cc2)cc1Nc1nc(-c2cccnc2)cs1` [Masitinib (AB1010)] are 0.268 ± 0.05 and 0.366 ± 0.26.
Consider `CCC1(O)C(=O)OCc2c1cc1n(c2=O)Cc2cc3c(CN(C)C)c(O)ccc3nc2-1.Cl` (stereo not drawn) [Topotecan HCl], for which the cell viability with IL-6-GFP PC-9GR is 0.451 ± 0.033; with IL-6-GFP PC-9, 0.355 ± 0.11.
The corresponding values for `O=C(NCC1CN(c2ccc(N3CCOCC3=O)cc2)C(=O)O1)c1ccc(Cl)s1` (stereo not drawn) [Rivaroxaban] are 0.949 ± 0.11 and 0.98 ± 0.11.
For the compound `CC(=O)O.CCNC(=O)C1CCCN1C(=O)C(CCCNC(=N)N)NC(=O)C(CC(C)C)NC(=O)C(CC(C)C)NC(=O)C(Cc1ccc(O)cc1)NC(=O)C(CO)NC(=O)C(Cc1c[nH]c2ccccc12)NC(=O)C(Cc1c[nH]cn1)NC(=O)C1CCC(=O)N1` (stereo not drawn) [Leuprolide Acetate], the cell viability in the assay with IL-6-GFP PC-9GR turned out to be 1.16 ± 0.31; in the assay with IL-6-GFP PC-9 it was 1.28 ± 0.073.
Take `CC1(C)C2CCC1(C)C(O)C2` (stereo not drawn) [Borneol]: the figures for the cell viability with IL-6-GFP PC-9GR and with IL-6-GFP PC-9 were 1.27 ± 0.36 and 0.778 ± 0.016, respectively.
